Screening data: PubChem, several laboratories
An excerpt weighted towards active compounds, which were near 1.5% of everything screened.
GLD-1 TGE inh – GLD-1-TGE RNA interaction inhibition (C. elegans); AID 2280; Q17339; inhibition, % at 5.96 µM; 0.44% of 320,000 active; purified GLD-1 + fluorescein TGE RNA, fluorescence polarization;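 active = percent inhibition above a per-plate cutoff, the plate mean of test compounds plus 3 SD, cut at about 30% in these data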;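 also: 0% = DMSO wells with GLD-1 and probe and 100% = wells lacking GLD-1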
MCL1 BIM primary – disrupts human MCL1 binding to BIM-BH3 peptide; AID 2057; 0.68% of 320,000 active; inhibition, % at 10.9 µM; GST-MCL1 / FITC-Bim-BH3 fluorescence polarization; Q07820;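 active = inhibition above the mean inhibition of all tested compounds plus 3 SD, set per campaign, cut at about 40% in these data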;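 also: 0% = DMSO wells and 100% = unlabeled Bim-BH3 peptide control; higher means more loss of mP so more displacement of Bim peptide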
Target sequence (Q07820 whole entry, looked up): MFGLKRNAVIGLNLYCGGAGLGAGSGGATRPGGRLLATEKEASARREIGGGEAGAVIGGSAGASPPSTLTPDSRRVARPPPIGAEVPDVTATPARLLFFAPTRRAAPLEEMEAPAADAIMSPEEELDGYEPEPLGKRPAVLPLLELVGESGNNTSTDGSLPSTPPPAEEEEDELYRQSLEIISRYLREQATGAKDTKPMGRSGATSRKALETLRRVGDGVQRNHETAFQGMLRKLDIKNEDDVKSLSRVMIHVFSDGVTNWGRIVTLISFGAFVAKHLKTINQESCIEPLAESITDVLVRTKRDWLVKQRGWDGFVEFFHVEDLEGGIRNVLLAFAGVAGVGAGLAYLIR
eLon inh – inhibitors of E. coli Lon protease. P0A9M0. purified E. coli Lon protease, fluorescence polarization. inhibition, % at 7.94 µM. 0.42% of 360,000 active; in the data active = inhibition above about 13%, passing the limit was not always enough;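 also: 0% = enzyme with probe and DMSO and 100% = no enzyme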
MEX-5 binding – C. elegans MEX-5 TCR-2 RNA binding activity. Q9XUB2. MEX-5/FITC-TCR2 RNA binding, fluorescence polarization; active compounds read low. activity score (negative = inhibition of binding), % at 10 µM. 0.38% of 300,000 active;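 active = inhibition past about -25% in most replicates, and total fluorescence under double the plate's negative control median, limit read from the data; inconclusive = replicates evenly split on the limit, or fluorescence at least double controls; inactive = too little inhibition in most replicates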;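 also: 0% = DMSO and -100% = 5 µM competing unlabeled TCR2 RNA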
EBV gp42 block – EBV gp42 inhibition; Q1HVG2; Fluorescence polarization binding assay, mP read-out; inhibition, % (tested at 21.74 µM); 0.42% of 220,000 active; AID 1085; in the data active = inhibition above about 50%
Target sequence (Q1HVG2 whole entry, looked up): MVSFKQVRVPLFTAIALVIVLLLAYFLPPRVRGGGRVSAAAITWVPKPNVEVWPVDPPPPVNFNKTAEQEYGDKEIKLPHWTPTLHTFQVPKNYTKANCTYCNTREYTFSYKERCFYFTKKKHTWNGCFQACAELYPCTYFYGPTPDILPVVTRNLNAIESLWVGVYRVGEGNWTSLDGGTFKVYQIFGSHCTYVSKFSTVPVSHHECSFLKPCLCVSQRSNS
Bcl-xL primary – Bcl-xL (human) inhibition | GST-Bcl-xL / FITC-Bim BH3 peptide fluorescence polarization | 0.7% of 320,000 active | Q07817 | inhibition, % at 10.9 µM | AID 2129;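 active = inhibition above the mean of all tested compounds plus 3 SD, cutoff set per campaign, cut at about 30% in these data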;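 also: 0% = DMSO wells and 100% = unlabeled Bim-BH3 peptide competitor; inhibitors lower millipolarization by displacing the labeled peptide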
* hit, by the source's call; ? = inconclusive; . = no result given.

SMILES | GLD-1 TGE inh | MCL1 BIM primary | eLon inh | MEX-5 binding | EBV gp42 block | Bcl-xL primary
CCC(C)(C)c1ccc(OCC(=O)Nc2ccncc2)cc1 | -10 | 1 | 7 | -4 | . | 69*
O=C1NC2=C(C(=O)CCC2)C(c2ccccc2)N1 (stereo not drawn) | -5 | -5 | 1 | -1 | . | 2
COc1ccc(OC)c(NC(=S)NCc2ccccc2OC)c1 | 15 | 33 | 8 | -1 | 1 | 30*
CC(=O)CC1(C)OC(N)=C(C#N)C1(C#N)C#N (stereo not drawn) | 57* | 35 | 8 | -1 | . | 45*
O=C1Nc2ccc(Cl)cc2C12Nc1ccccc1-c1nnc(SCc3ccccc3F)nc1O2 (stereo not drawn) | -2 | 8 | 4 | -7 | 102* | 5
CCC1c2ccc(C)n2CCN1C(=O)Nc1cc(Cl)ccc1OC (stereo not drawn) | 38* | 53* | 4 | -4 | -21 | 56*
CC1(OC(=O)CCc2ccccc2)C(=O)C=C2C=C(C3CC3)OC=C2C1=O (stereo not drawn) | 33* | 45* | . | -19 | . | 39*
N#Cc1cc([N+](=O)[O-])ccc1NC(=O)CSc1n[nH]c(=O)n1C1CC1 | 1 | 1 | -5 | . | . | 5
CCOc1ccc(C(Nc2cccnc2)c2cc(Cl)c3cccnc3c2O)cc1 (stereo not drawn) | -6 | 28 | -3 | 3 | 19 | 17
COC1=Nc2ccccc2/C=C\c2ccccc21 | . | . | -15 | . | . | .
COc1ccc(NC(=S)N=Nc2c(O)[nH]c3ccccc23)cc1 | 1 | 16 | 13 | 1 | -6 | 13
Cc1cc(CC(=O)O)c2oc(-c3ccoc3)cc(=O)c2c1 | 7 | 47* | . | -11 | . | 38*
COc1cccc(C2Nc3c(F)cc(Br)cc3C3C=CCC32)c1OC (stereo not drawn) | 3 | 4 | -16 | 4 | -4 | 3
CCCn1c(=N)c(C(=O)NCC2CCCO2)cc2c(=O)n3cccc(C)c3nc21 (stereo not drawn) | -2 | 6 | -4 | -27* | -5 | 11
O=C1c2cc(Cl)ccc2-c2c(O)cc(Cl)cc21 | . | . | -29 | . | . | .
O=c1ccc2cccc([N+](=O)[O-])c2[nH]1 | . | . | -2 | . | . | .
CC1CCN(c2oc(Cc3cccc4ccccc34)nc2C#N)CC1 | -4 | -3 | -3 | 0 | -9 | 2
COc1cc(/C=N/NC(=O)CSc2cc(C)c(Br)cc2C)ccc1O | 0 | 6 | -3 | -2 | -16 | 6
CC1=C([N+](=O)[O-])C(c2ccc3c(c2)OCO3)N(C)C(=O)N1C (stereo not drawn) | 5 | 5 | 0 | -1 | . | 0
CCCN(CCC)Cc1cc(=O)oc2cc3c(cc12)CCC3 | 2 | 0 | -4 | 3 | -10 | 0
COc1ccc(NS(=O)(=O)c2cccs2)cn1 | 3 | 9 | 8 | 0 | -5 | 10
CCOC1(OCC)N=C(N)C2(C#N)C(c3ccc(NC(C)=O)cc3)C12C#N (stereo not drawn) | 15 | 31 | -4 | -27* | -1 | 25
CCN(CC)C(=O)CSc1nc2cc3c(cc2c(=O)n1CCCCCC(=O)NCc1ccc(OC)cc1)OCO3 | 7 | -4 | -2 | . | -2 | 0
O=C(OC1CCCCC1)c1ccc2c(c1)C1C=CCC1C(C(=O)O)N2 (stereo not drawn) | . | . | . | . | 88* | .
CC(=O)Cn1cnc2c(cnn2-c2ccc(C)c(C)c2)c1=O | -1 | 2 | 3 | 1 | . | -1
SMILES | GLD-1 TGE inh | MCL1 BIM primary | eLon inh | MEX-5 binding | EBV gp42 block | Bcl-xL primary
CCc1ccccc1NC(=O)C1CCCN(c2ncnc3onc(-c4ccc(F)cc4)c23)C1 (stereo not drawn) | 10 | 2 | -1 | 1 | . | 4
O=C1N=C(N2CCOCC2)S/C1=C\c1ccc(-c2ccccc2Cl)o1 | -2 | 31 | 4 | ? | 3 | 40*
CCOc1ccc2nc(SCC(=O)N3c4ccccc4Sc4ccccc43)c(C#N)cc2c1 | 48* | 1 | -23 | 0 | -48 | 55*
N=c1c(C(=O)NCC2CCCO2)cc2c(=O)n3ccccc3nc2n1Cc1ccccc1Cl (stereo not drawn) | -5 | -1 | 10 | -46* | . | 0
Cn1c(N)c(C#N)c2c(c1=S)CSC(C)(C)C2 | 8 | 13 | 19 | -6 | 7 | 16
CCOc1ccc(/C=c2\sc3nc(-c4ccco4)nn3c2=O)cc1OCC | -7 | 28 | 0 | -31* | 48 | 14
NC(=O)c1ccccc1Nc1nc2nc3ccccc3c(=O)n2cc1Br | 28 | 28 | . | -1 | -19 | 31*
Cc1ccccc1C(=O)N1CC(=O)Nc2ccc(F)cc2C1c1ccc(F)cc1 (stereo not drawn) | -1 | 0 | 3 | 0 | . | 86*
O=C1NC2(CCCCCC2)C(=O)N1Cc1ccccc1 | -5 | -2 | -1 | 1 | . | -5
O=C1c2ccccc2C(=O)N1Cc1ccc2c(c1)OCO2 | 11 | 0 | -1 | -3 | -6 | 3
Cn1c(=O)c(-c2cc(=O)[nH][nH]2)c(O)c2ccccc21 | -6 | 6 | 1 | -30* | -4 | 1
COc1ccccc1C(NC(C)=O)c1cc(Cl)c2cccnc2c1O (stereo not drawn) | -1 | -2 | 7 | -1 | . | 8
Cc1cc(S(=O)(=O)n2[nH]c(=O)c(CCO)c2C)c(Cl)cc1Cl | 11 | 5 | -6 | -1 | . | 67*
COC(=O)N1CCC2CC1c1c(Cl)cccc12 (stereo not drawn) | . | . | -2 | . | . | .
COc1ccccc1CC(=O)NCc1nn(-c2ccccc2)nc1C | 0 | -4 | 2 | 4 | -12 | -2
CCOC(=O)C(=O)c1c(-c2ccc(C)cc2)nc2ccccn12 | 7 | 7 | 6 | -2 | -3 | 63*
O=C(OCCN1C(=O)c2cccc3c(N4CCOCC4)ccc(c23)C1=O)c1ccc(Cl)cc1 | 8 | -1 | -22 | ? | 123* | 20
O=C(NCc1ccccn1)C(=O)NCC(c1ccco1)N1CCN(c2ccc(F)cc2)CC1 (stereo not drawn) | 4 | 20 | 0 | 2 | -12 | 32*
O=Cc1ccccc1-c1cn(CN2C(=O)c3ccccc3C2=O)nn1 | -10 | -7 | -5 | 2 | . | 3
O=C(O)C1Nc2c(cccc2C(F)(F)F)C2C=CCC12 (stereo not drawn) | . | . | . | -29* | . | .
C=CCNC(=S)Nc1cc(Cl)ccc1OC | 4 | 24 | 2 | -40* | -13 | 5
